From PubChem BioAssay (Tox21)
Results filed as inconclusive are left out. A number with no mark means an inactive call. The call rests on the fitted dose curve.

target: Vitamin D3 receptor (Homo sapiens) (UniProt P11473); test: qHTS assay to identify small molecule agonists of the vitamin D receptor (VDR) signaling pathway (AID 743222); settings: HEK293T VDR-UAS-bla, beta-lactamase FRET ratio, 16 h; series mostly up to 63.5 µM; activation: at the top concentration
Source text: National Center for Advancing Translational Sciences [NCATS]
NIH Chemical Genomics Center [NCGC]
U.S. Environmental Protection Agency [EPA]
National Institutes of Environmental Health Sciences [NIEHS]
National Toxicology Program [NTP]
U.S. Food and Drug Administration [FDA]
The vitamin D receptor (VDR), a member of nuclear hormone receptor superfamily, plays a critical role in calcium homeostasis and bone metabolism. It is also involved in cell differentiation and growth, and thrombogenicity.
Tox21 Assay Protocol Summary:
VDR-bla cells were dispensed at 2,000 cells/6 uL/well into black wall/clear-bottom 1536-well plates using a Multidrop Combi (Thermo Fisher Scientific, Waltham, MA) dispenser. After the assay plates were incubated at a 37C and 5% CO2 for 4 h, 23 nL of compounds dissolved in DMSO, positive controls or DMSO only was transferred to the assay plate by a Pintool station (Kalypsys, San Diego, CA). The plates were incubated at 37C and 5% CO2 for 16 h. After 1 uL of LiveBLAzerTM B/G FRET substrate was added using a Bioraptr Flying Reagent Dispenser (FRD) workstation (Beckman Coulter, Indianapolis, IN, USA), the plates were incubated at room temperature for 2 h, and fluorescence intensity was measured by an Envision plate reader (PerkinElmer, Shelton, CT).
On the % scale 0 is the no-effect control and ±100 the full control effect.

Vitamin D3 receptor (Homo sapiens), sequence (P11473 whole entry, looked up): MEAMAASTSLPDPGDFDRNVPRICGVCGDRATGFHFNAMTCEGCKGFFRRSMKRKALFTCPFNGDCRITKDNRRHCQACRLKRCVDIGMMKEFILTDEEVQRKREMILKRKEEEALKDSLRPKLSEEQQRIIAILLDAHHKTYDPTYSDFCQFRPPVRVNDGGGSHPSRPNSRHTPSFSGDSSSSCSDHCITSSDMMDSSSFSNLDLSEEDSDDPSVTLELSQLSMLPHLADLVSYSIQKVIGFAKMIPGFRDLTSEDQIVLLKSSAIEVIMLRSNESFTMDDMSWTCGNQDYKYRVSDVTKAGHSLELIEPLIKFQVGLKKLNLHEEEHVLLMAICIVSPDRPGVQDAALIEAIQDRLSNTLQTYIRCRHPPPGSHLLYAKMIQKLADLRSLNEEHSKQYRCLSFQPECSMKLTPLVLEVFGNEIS

SMILES | activation
CCCCCCOC(=O)c1ccccc1 | -13.6%
C[C@H](CN1CCCC1)C(=O)c1ccc(C(F)(F)F)cc1 | -3.64%
CC/C=C\CCO | 3.86%
CCCN(C1CCN(C(=O)C2CCNCC2)CC1)[C@@H]1CCc2ccc(OC)cc2C1 | -7.33%
CCC(=O)O[C@]1(C(=O)COC)[C@@H](C)C[C@H]2[C@@H]3CCC4=CC(=O)C=C[C@]4(C)C3(F)[C@@H](O)C[C@@]21C (stereo not given in full) | -12.1%
CC(C)(C)c1ccc(CCC=O)cc1 | 4.58%
C[C@H]1C[C@H]2[C@@H]3CCC4=CC(=O)C=C[C@]4(C)[C@@]3(F)[C@@H](O)C[C@]2(C)[C@@]1(O)C(=O)COP(=O)(O)O | 3.29%
CC(O)CN (stereo not given) | 2.37%
NCCOCCOCCN | -13.8%
CCCCCCCCCCCCCCCCC(=O)O | 0.563%
NC(=O)c1ccccc1 | -5.8% [at 81.1 µM]
CCOCCn1c(N2CCCN(C)CC2)nc2ccccc21 | 1.33%
CC(C)=CCC/C(C)=C/C=N/O | -6.96%
CC(COc1ccccc1)NC(C)C(O)c1ccc(O)cc1 (stereo not given) | -7.62%
CCCC(=O)OCc1ccccc1 | 2.06%
C[Si](C)(C)O[Si](C)(C)O[Si](C)(C)C | 2.09%
O=C(Cl)c1ccc(F)c(Cl)c1 | 4.49%
CO[C@@H]1COCC[C@@H]1N[C@@H]1CC[C@@](C(=O)N2CCc3ncc(C(F)(F)F)cc3C2)(C(C)C)C1 | -8.06%
O=C(O)c1cc(C(=O)O)c(C(=O)O)cc1C(=O)O | 3.9%
O=C1c2ccccc2C(=O)C1c1ccc2ccccc2n1 | -11.9%

SMILES | activation
COc1cccc([C@H](O)C2CCN(CCc3ccc(F)cc3)CC2)c1OC | -9.29%
C1=COCCC1 | 3.61%
O=C(c1ccc(Cl)cc1)c1ccc(Cl)cc1 | 2.59%
OCCc1ccncc1 | -6.12%
CC(Cc1ccccc1)(NC(=O)CN)c1ccccc1 (stereo not given) | -7.39%
Nc1ccc(-c2ccc(F)cc2)cc1 | -5.69%
CC1=C(C)C(=O)C(C(CCCCCC(=O)O)c2ccccc2)=C(C)C1=O (stereo not given) | -19.4%
C/C(=C(\CCO)SS/C(CCO)=C(\C)N(C=O)Cc1cnc(C)nc1N)N(C=O)Cc1cnc(C)nc1N | 4.82%
CC(C)C/C=C(\C=O)c1ccccc1 | -12.9%
CCOc1cc(OCC)c(C(C)=O)cc1OCC | -12.1%
O=c1[nH]nc(-c2ccc([N+](=O)[O-])o2)o1 | -2.59%
CCCCCCCCCCCCCCCCN | 1.15%
CCCC(=O)OCCC(C)C | -0.396%
CC1(C)C(=O)NC(=O)N1CO | 1.3%
CCc1cnc(C(=O)O)c(C(=O)O)c1 | -3.32% [at 81.1 µM]
CCCCCCCCOCCCN | -3.21%
CC(=O)Nc1ccn(C2COC(COC(=O)c3ccccc3)O2)c(=O)n1 (stereo not given) | -0.336%
O=C(O)CNc1ccccc1 | -1.34%
S=c1[nH][nH]c(=S)s1 | -0.969%
Cc1ccc(S(=O)(=O)NC(=O)NC2CCCC2)cc1 | 0.744%
